Assay outcomes: PubChem, National Center for Advancing Translational Sciences (NCATS)
Only some compounds are listed: those with a hit (about 11% of all), similar ones and a draw of the others.
GoLoco inh red: blocks human Gai1 binding to RGS12 GoLoco peptide, red readout | P63096 | Gai1:RGS12 GoLoco peptide FP, rhodamine, 10 min | Potency, µM (top dose mostly 61.6 µM), for inactives: top-dose activity, negative = inhibition, usual class: inhibitors | 230,000 tested, 0.44% active; active means well fitted inhibition curve with a large enough effect, not every such curve was filed as active; inactive means no such curve, though single readings can be large or run the other way; further: potency means the concentration at half of the fitted maximal effect; on the % scale 0 is the no-effect control and ±100 the full control effect; nearly all actives have a fitted effect of over 30% in size
Target sequence (P63096 whole entry, looked up): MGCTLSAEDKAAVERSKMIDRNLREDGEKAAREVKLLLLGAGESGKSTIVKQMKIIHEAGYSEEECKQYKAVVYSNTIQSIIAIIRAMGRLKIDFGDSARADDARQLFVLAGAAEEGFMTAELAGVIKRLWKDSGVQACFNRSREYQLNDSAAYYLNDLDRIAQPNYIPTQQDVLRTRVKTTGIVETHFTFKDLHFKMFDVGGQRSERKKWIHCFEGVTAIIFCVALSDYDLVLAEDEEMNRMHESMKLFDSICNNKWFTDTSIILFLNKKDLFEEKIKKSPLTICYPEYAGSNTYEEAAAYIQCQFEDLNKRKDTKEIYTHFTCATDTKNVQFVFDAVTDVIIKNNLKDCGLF
HttQ103 aggreg: mutant huntingtin aggregation inhibition; Potency, µM (series often up to 46.1 µM), inactives show at the highest dose activity change, negative = inhibition, hits mostly inhibitors; 220,000 tested, 1.1% active; PC12 HttQ103-GFP aggregates, Acumen cytometry, 40 h; AID 1688; active means well fitted curve in the direction sought with a large enough effect; inconclusive means small, poorly fitted or top-dose-only effect, or another doubt; inactive means no such curve, though single readings can be large; an effect the other way counts as inactive or inconclusive; further: potency means the concentration at half of the fitted maximal effect; on the % scale 0 is the no-effect control and ±100 the full control effect; nearly all actives have a fitted effect of over 60% in size
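Multiplexed with ATP-based cell death, this channel scores GFP aggregates in PC12 cells expressing inducible HTTex1-Q103-GFP. Induction used 100 nM tebufenozide; compounds were tested in concentration series.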
HPGD block: inhibitors of human 15-hydroxyprostaglandin dehydrogenase (HPGD) | purified HPGD, NADH fluorescence kinetic, PGE2 substrate | Potency, µM, for the others: at the top dose activity change, negative = inhibition, hits mostly inhibitors | 150,000 tested, 4.3% active | AID 894; further: potency means the concentration at half of the fitted maximal effect; on the % scale 0 is the no-effect control and ±100 the full control effect
Target sequence (P15428 whole entry, looked up): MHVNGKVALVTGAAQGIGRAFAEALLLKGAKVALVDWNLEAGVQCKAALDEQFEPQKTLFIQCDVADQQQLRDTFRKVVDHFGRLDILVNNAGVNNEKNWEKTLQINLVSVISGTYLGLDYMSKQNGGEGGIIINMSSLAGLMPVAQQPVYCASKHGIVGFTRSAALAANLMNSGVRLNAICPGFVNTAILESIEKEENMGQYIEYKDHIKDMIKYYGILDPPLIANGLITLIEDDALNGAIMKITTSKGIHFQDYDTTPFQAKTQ
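20 nM HPGD preincubated 15 min at room temperature with compound in 50 mM Tris-HCl pH 8, 0.01% Tween 20. Started with 1 mM NAD+ and 30 uM prostaglandin E2; NADH fluorescence (360/450 nm) read 5 times over 30-s intervals, last minus first.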
ALDH1A1 block: ALDH1A1 (human) enzyme inhibition; Purified ALDH1A1, NADH fluorescence, propionaldehyde substrate; Potency, µM (series often up to 75.3 µM), inactives show at the top dose activity, negative = inhibition, most hits filed as inhibitors; 220,000 tested, 7.3% active; AID 1030;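 further: potency means the concentration at half of the fitted maximal effect; plate controls were no enzyme wells and a reference inhibitor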
HTT ATP protect: Huntington cell model cytoprotection by ATP luminescence | 230,000 tested, 0.14% active | Potency, µM (highest dose often 56.4 µM), without a hit: cytoprotection (ATP increase), most hits filed as activators | PC12 HTT-Q103 induced, cytoprotection, ATP luminescence, 40 h | AID 1471; active means well fitted curve in the direction sought with a large enough effect; inconclusive means small, poorly fitted or top-dose-only effect, or another doubt; inactive means no such curve, though single readings can be large; an effect the other way counts as inactive or inconclusive; further: potency means the concentration at half of the fitted maximal effect; % of control where 0% means no effect; nearly all actives have a fitted effect of over 45% in size
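Compounds were screened for protection of PC12 cells against cell death after tebufenozide induction (100 nM final) of mutant Huntingtin exon 1 (Q103) fused to GFP.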
PNC assembly inh: perinucleolar compartment assembly inhibition. PC3M PTB-GFP, PNC prevalence imaging, 16 h; hits give low values. activity change (PNC), negative = inhibition, % at 10 µM. 140,000 tested, 3.1% active. AID 2417;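 active means readout at or below -70, meaning at least 70% loss of cells showing the perinucleolar compartment, a nuclear body marking cancer cells; inconclusive means readout between -30 and a set limit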;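 further: plate controls were DMSO wells for no effect and camptothecin positive control wells for full effect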
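Read-out is percentage of cells bearing a perinucleolar compartment, from automated 20x imaging of fixed, Hoechst-stained PC3M PTB-GFP cells. Cells were seeded 4 h, then exposed 16 h to compound (23 nl of library stock) in duplicate plates.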
Starred values were filed as active, the others as inactive; ? = inconclusive; . = not tested or not shown; [ ] = dose if it differs, or a comment. Unless noted, the call rests on the fitted dose curve; in most records, active means well fitted inhibition curve with a large enough effect (not every such curve was filed as active); inconclusive means small, poorly fitted or top-dose-only effect, or another doubt; inactive means no such curve, though single readings can be large or run the other way.

SMILES	GoLoco inh red	HttQ103 aggreg	HPGD block	ALDH1A1 block	HTT ATP protect	PNC assembly inh
CCCCC(=O)c1c(O)c2ccccc2oc1=O	-16%	?	-16%	-5%	-11%	?
CCOCCCNC(=O)c1ccc(N(C)S(=O)(=O)c2ccc(OC)cc2)cc1	1%	-14%	1.6µM*	-11%	12%	?
O=C(/C=C/c1ccccc1)NCCSCc1ccccc1	0%	4%	3.2µM*	1µM*	.	?
COc1ccc(C(=O)Nc2c(C(C)(C)C)nn(C)c2C(C)(C)C)cc1	-7%	-3%[9.22 µM]	.	.	-12%[10 µM]	.
COc1cc2c(cc1OC)C1(C)N(CC2)C(C(C)=O)=NN1c1ccc(Cl)cc1 (stereo not drawn)	3%	3%[9.22 µM]	.	.	7%[10 µM]	.
C=CCN(C(=O)CSC1=NC(=O)CN1C(C)=O)c1nc(C)c(-c2ccccc2)s1	-7%	?	.	6.3µM*	-21%	.
O=C(O)Cc1csc(-c2ccc(Cl)cc2)n1	.	-5%	.	.	-8%	.
O=C(c1cc(-c2ccc(Cl)c(Cl)c2)on1)N1CCCCC1	8%	-7%	2.8µM*	8.9µM*	-25%	22
Cc1ccccc1N1CN(Cc2ccco2)CNC1=S	-3%	2%	-4%	?	19%[10 µM]	?
O=C(NNC(=S)Nc1ccccc1C(F)(F)F)c1cccnc1	3%	40%	.	?	-50%	.
O=C(CSc1oc(-c2ccco2)nc1S(=O)(=O)c1ccc(F)cc1)NCC1CCCO1 (stereo not drawn)	10%	-4%	-14%	3%	-2%[10 µM]	-119*
C=CCn1c(SCC(=O)NC(=O)NC)nnc1C1CCCCC1	-1%	9%	.	3%	-9%	.
CC(C)[C@H](N=Cc1ccccc1O)C(=O)O	6%[14.2 µM]	.	-4%	-10%[13.5 µM]	-7%[10 µM]	.
Cc1ccccc1-c1cc(NCc2ccccc2)ncn1	5%	.	.	-4%	-29%	.
Cc1ccc(C(C2=C(O)CC(C)(C)CC2=O)C2C(=O)CC(C)(C)CC2=O)o1 (stereo not drawn)	2%	-4%	3.5µM*	14µM*	7%	?
O=C(OCc1cc2ccccc2[nH]c1=O)C1CCCCC1	.	-13%	.	20µM*	16%	?
CCOC(=O)C1=C(C)c2ccccc2N(C(=O)OC)C1(C)C(=O)OCC (stereo not drawn)	-11%[88.7 µM]	.	?	32µM*	-23%	.
CC(CCc1ccccc1)NC(=O)CN1C(=O)NC2(CCCCC2)C1=O (stereo not drawn)	5%	5%	.	9%	-30%	.
O=C(O)[C@H]1NCCC[C@H]1C(=O)O	16%	.	-13%	-4%	.	.
CCn1c(C)nc2cc(C(=O)NNC(=S)Nc3ccccc3)ccc21	41%	5%	.	2%	-105%	.
CCCOc1ccc(C2c3c(oc4ccccc4c3=O)C(=O)N2CCCN2CCOCC2)cc1 (stereo not drawn)	7%	-13%	-26%	8.9µM*	-1%	0
CC12CCC(C(=O)NCc3ccc4c(c3)OCO4)(OC1=O)C2(C)C (stereo not drawn)	-8%	8%	32µM*	?	8%	29
c1ccc2cc(CNCc3cccc4ccccc34)ccc2c1	7%	18%[9.22 µM]	.	.	4%[10 µM]	.
CC(C)C(NC(=O)CSc1ccc(Cl)cc1)C(C)C	6%	-12%	13µM*	-1%	-9%	-83*
O=[N+]([O-])c1cc(F)c2cccnc2c1O	-18%	-19%[9.22 µM]	.	18µM*	-64%[10 µM]	.
SMILES	GoLoco inh red	HttQ103 aggreg	HPGD block	ALDH1A1 block	HTT ATP protect	PNC assembly inh
Cc1ccc(-c2nn(-c3ccccc3)cc2CN(Cc2ccccc2)C(=O)c2ccco2)o1	0%	?	-27%	11µM*	-46%	?
CC(=O)OCOC(=O)CN(CC(=O)OCOC(C)=O)c1ccccc1OCCOc1ccccc1N(CC(=O)OCOC(C)=O)CC(=O)OCOC(C)=O	3%	.	.	-3%	.	.
CC(C)C(=O)Nc1cccc(NC(=S)NC(=O)c2ccc(Cl)cc2)c1	10%	-31%	-8%	10µM*	-43%	?
COCCn1c(SCC(=O)N2CCCc3ccccc32)nc2ccccc2c1=O	-7%	2%	-7%	25µM*	-14%	3
COc1ccc(NC(=O)c2nn(C34CC5CC(CC(C5)C3)C4)cc2[N+](=O)[O-])cc1	-1%	6%	-8%	0.28µM*	-11%[10 µM]	61
O=C(CSc1nc2[nH]ncc2c(=O)[nH]1)c1ccc(Cl)cc1	40%	24%[9.22 µM]	.	2.5µM*	-21%	.
COc1cc(C2C3=C(CC(C)(C)CC3=O)OC(N)=C2[N+](=O)[O-])ccc1O (stereo not drawn)	.	?	.	?	-77%[10 µM]	-3
CCn1c(CSc2nnc(-c3ccncc3)n2CCOC)nc2cc(C(=O)O)ccc21	11µM*	12%	.	1%	-15%	.
COC(=O)c1cc(C(=O)c2ccc(Cl)cc2)n2c(=O)/c(=C\N(C)C)sc12	45%	21%	.	0.25µM*	-17%	.
O=C(N/N=C/c1ccccc1[N+](=O)[O-])c1ccc2c(c1)OCCO2	1%	-16%[9.22 µM]	.	.	-92%[10 µM]	.
C/C=C/c1ccc(OCCCCn2cncn2)c(OC)c1	7%	10%	-12%	?	-18%[0.074 µM]	26
C[C@H](N)CCP(=O)(O)O	3%	.	.	14%	-25%	.
Cc1ccc(C(=O)C(C)N(C(=O)c2ccc(Cl)cc2Cl)N2C(=O)CCCC2=O)cc1 (stereo not drawn)	8%	11µM*	.	-1%	-34%[1.9 µM]	.
CN1/C(=C\P(=O)(N(C)C)N(C)C)C(C)(C)c2ccccc21	226%	11µM*	-13%	-4%	-3%[10 µM]	-18
CC1(C)CC2CC(C)(CN2C(=O)c2cc(-c3ccccc3O)on2)C1 (stereo not drawn)	7%	-22%	-26%	-11%	-4%	?
Cc1cccc(-n2cc[nH]c2=S)c1C	.	?	.	11µM*	-13%[10 µM]	20
CCOc1ccccc1C(=O)Nc1nn[nH]n1	-10%	23%	.	4%	-20%	.
C=C(C(=O)OC)C(NC(=O)OC)c1ccccc1 (stereo not drawn)	-9%	.	-7%	4%	2%	.
CCCC(=O)OCCNc1cc(SCCC(=O)OC)c2nonc2c1[N+](=O)[O-]	0%	4%	28µM*	10µM*	-5%[10 µM]	-12
Cc1ccc(-n2c(SCC3CCCCO3)nnc2-c2ccco2)cc1 (stereo not drawn)	3%	-1%	16µM*	?	-3%	33
CCOC(=O)C1=C(C)N(C)C(=S)NC1c1ccc(Cl)cc1 (stereo not drawn)	-1%	20µM*	-4%	-1%	.	-17
